KDM5B inhibitor – blocks human KDM5B histone demethylase activity; Potency, µM (top dose mostly 57.7 µM), usual class: inhibitors; actives 2.6% (n = 220,000); KDM5B demethylase, FDH-coupled NADH fluorescence (FDH is formaldehyde dehydrogenase); Q9UGL1; AID 1347165; active = well fitted inhibition curve with a large enough effect; also: nearly all actives have a fitted effect of over 70% in size
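Compound dilutions met 200 nM (final) KDM5BΔAP for 10 min at room temperature before substrate addition. The substrate mix held 12.5 µM H3K4me3 with cofactors 25 µM α-ketoglutarate and 50 µM Fe²⁺. NADH signal gain over 30 min defined activity.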
Of the large screens only hits and unclear results are named; the others gave an inactive call. Many of the other results were omitted from the sample, so hits are more common in it than they were.

CC(C)C(=O)N1CCc2c(n(Cc3cccnc3)n(CCc3ccccc3)c2=O)C1	none
COc1ccccc1C(=O)NC1CCN(c2nnc3ccccn23)CC1	KDM5B inhibitor 28.2µM
CNC(=O)c1ccc(NC(=O)c2cccc[n+]2[O-])cc1	none
COc1ccc(-c2noc([C@@H]3CCCN3C(=O)c3cc(OC)c(OC)c(OC)c3)n2)cc1OC	none
Cn1cc(CN2Cc3c(cc(N4CCOCC4)nc3-c3cccnc3)C2=O)cn1	KDM5B inhibitor 35µM
Cc1nnc2n1CCC(NC(=O)c1cccn1C)CC2 (stereo not drawn)	KDM5B inhibitor 20µM
Cc1cn2nc(C(=O)NCc3ccccc3C(F)(F)F)cc2c(N2CCCC2)n1	KDM5B inhibitor 14µM
O=C(O)C1CCc2sc(C(=O)N3CCCC3)cc2C1 (stereo not drawn)	none
COc1ccc(NS(=O)(=O)c2ccc(OCC(=O)NCc3ccccc3OC)c(C)c2)cc1	none
CN1CC(=O)N(C2CCNCC2)Cc2c1ncnc2N1CCCC1CO (stereo not drawn)	none
CN(Cc1ccccc1)C(=O)CNC(=O)C1CCCN(S(=O)(=O)c2ccc(F)cc2)C1 (stereo not drawn)	none
NC(=O)C(Sc1ccc2c(c1)OCCCO2)c1ccccc1 (stereo not drawn)	none
Cc1cc2cc(NS(=O)(=O)c3cc(F)ccc3F)ccc2[nH]1	none
Cc1cc(C(=O)NCC(C)C)c2c(C3CCNCC3)noc2n1	none
COC(=O)COc1ccc2oc(C)c(C(=O)OC)c2c1	none
Cn1cccc1CN[C@H]1[C@H](O)[C@@H](N2CCCC2)[C@@H]2OC[C@H]1O2	KDM5B inhibitor 25.1µM
CCn1ccc(C(=O)N2CCC3(CC2)c2[nH]c4ccc(OC)cc4c2CCN3C)n1	KDM5B inhibitor 22µM
O=C(O)c1cc2cn(C3CCCC3)cc2s1	KDM5B inhibitor 16µM
Cc1noc(C)c1-c1cnc(Nc2ccc(CN3CCN(C)CC3)cc2)c2c1CCO2	KDM5B inhibitor 25µM
c1ccc2[nH]c(CN3CCCC3)nc2c1	none
COc1ccc(CNC(=O)C2CCN(C(=O)c3cc4c(=O)[nH]c(C)cn4n3)CC2)cc1	none
Cn1cc(-c2cnc(Nc3ccncc3)c3c2CCO3)cn1	KDM5B inhibitor 35µM
O=Cc1cc2ccccc2nc1Sc1ccc(Cl)cc1	none
Cn1nc(C(=O)N2CCN(c3ccccc3)CC2)c2ccccc2c1=O	none
CS(=O)(=O)N1CCC(Cc2ccc(C(=O)NCCN3CCOCC3)cc2)CC1	none
CC(C)C1CN(C(=O)c2n[nH]c3c2CCC3)CCC(=O)N1CC1CC1 (stereo not drawn)	none
COc1ccc(CNC(=O)N2CCC(Cc3nc(-c4ccncc4)n[nH]3)C2)cc1 (stereo not drawn)	none
Cc1cc(Br)ccc1NC(=O)CNC(=O)CCc1ncc(-c2ccc(F)cc2)o1	none
COc1ccc(C(=O)N[C@@H]2CCC[C@@H]2C(=O)NCc2ccc(C)o2)cc1	none
COc1ccc(S(=O)(=O)c2cn(CC(=O)Nc3ccc(C)c(F)c3)c3nc(C)ccc3c2=O)cc1	none
C#CCNC(=O)[C@H]1C[C@@H](O)[C@H](O)[C@@H]2N=C(Nc3cccc4ccccc34)S[C@@H]21	KDM5B inhibitor 8.9µM
CC1CCCN(C(=O)C2CCN(C(=O)c3cc4ccccc4n3C)CC2)C1 (stereo not drawn)	none
CCn1cc(CN2CCC(N3C(=O)C4(CCCC4)C3c3ccccc3)CC2)cn1 (stereo not drawn)	none
O=C(O)CCc1conc1-c1ccc(F)cc1	none
COc1ccccc1/C=C/c1nc(C#N)c(NCc2ccc3c(c2)OCO3)o1	none
O=C(c1ccsc1)N1CCC(Nc2cccnc2)C1 (stereo not drawn)	KDM5B inhibitor 13µM
COc1ccc(-c2nn(C)c3sc(C(=O)NCCN(C)C)cc23)cc1OC	none
Cc1ccc(-c2nc(CSc3nc4ncccc4[nH]3)c(C)o2)cc1	none
COc1cc(CC(=O)NC(C)c2cccs2)cc(OC)c1OC (stereo not drawn)	none
Cn1cc(C(NC(=O)c2cccc(Cn3cccn3)c2)C2CC(O)C2)cn1 (stereo not drawn)	none
O=C(NCC(c1ccccc1)c1ccccc1)c1n[nH]c(=O)c2ccccc12	none
O=C(O)C/C(=C/c1cccc(O)c1)c1nc2ccccc2o1	none
O=C(NCc1ccc(F)cc1)c1cc(-c2ccncc2)nc2ccccc12	none
CC(NC(=O)C(C)(Cl)Cl)C12CC3CC(CC(C3)C1)C2 (stereo not drawn)	none
Nc1nnnn1Cc1nnc(SCc2ccccc2Cl)n1-c1ccccc1	none
O=S(=O)(Cc1ccccc1F)CC(O)c1ccccc1 (stereo not drawn)	none
COc1ccc(-c2nc(-c3ccccc3)nc3c2CN(C(=O)C2CC2)CC3)cc1	none
COc1ccc(C(=O)ON=C2CCCCC2)cc1Br	none
CCOc1ccc(Nc2nc3ccccc3nc2NS(=O)(=O)c2cccs2)cc1	none
COc1ccc(Cc2n[nH]c(=S)n2CC(C)C)cc1	none
Cc1ccc(NC(=O)Cn2nc(C)c3ccccc32)c(C)c1	none
COc1ccc(S(=O)(=O)N2C[C@@H]3C[C@H](C2)c2ccc(NC(=O)c4ccc(C#N)cc4)c(=O)n2C3)cc1	none
Clc1ccc(CSc2nc3ncccc3[nH]2)cc1	none

Assay outcomes deposited in PubChem BioAssay by National Center for Advancing Translational Sciences (NCATS).
